PubChem BioAssay (Tox21)
Records with an inconclusive call do not appear. Calls of active or inactive are those of the source. Unless noted, calls follow the shape of the dose curve; as a rule, active = well fitted curve in the direction sought with a large enough effect in the repeat runs; inconclusive = weak or mixed curves; inactive = no such curve, though single readings can be large; an effect the other way counts as inactive or inconclusive.

How the values were obtained:
[1] = qHTS assay to identify small molecule agonists of the peroxisome proliferator-activated receptor delta (PPARd) signaling pathway - cell viability counter screen (AID 743211); also: nearly all actives have a fitted effect of over 55% in size
In short: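 Viability of GeneBLAzer PPARd UAS-bla HEK293H cells was assessed after 17 h compound incubation at 37C, using CellTiter-Glo reagent added after the reporter read and luminescence recorded 30 min later.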

[2] = target: Peroxisome proliferator-activated receptor delta (Homo sapiens) (UniProt Q03181); test: qHTS assay to identify small molecule agonists of the peroxisome proliferator-activated receptor delta (PPARd) signaling pathway (AID 743212; calls by dose curve; also: potency is read from the fitted curve at half-maximal effect)
In short: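 A PPARd-bla HEK293H line with beta-lactamase under an Upstream Activator Sequence is treated with compounds at 37 C. Substrate loading for 2 h at room temperature precedes the fluorescence measurement.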

[3] = qHTS assay to identify small molecule antagonists of the peroxisome proliferator-activated receptor delta (PPARd) signaling pathway - cell viability counter screen (AID 743213); also: nearly all actives have a fitted effect of over 50% in size
In short: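 HEK293H PPARd UAS-bla cells, 5 h pre-incubation, compound + L165041 300 nM final, 17 h 37 C; B/G FRET substrate 2 h RT; then CellTiter-Glo 30 min RT, luminescence.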

[4] = target: Peroxisome proliferator-activated receptor delta (Homo sapiens) (UniProt Q03181); test: qHTS assay to identify small molecule antagonists of the peroxisome proliferator-activated receptor delta (PPARd) signaling pathway (AID 743215; active = well fitted inhibition curve with a large enough effect in the signal ratio in the repeat runs, not every such curve was filed as active; the % refers to the signal ratio;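 also: cells stimulated with agonist L165041 at 300 nM final during compound exposure; series mostly up to about 62 µM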)
In short: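 Antagonist-mode beta-lactamase reporter screen: HEK293H cells with UAS-bla under PPARd control, stimulated by 300 nM L165041 (final) alongside test compound for 17 h at 37 C, then FRET fluorescence after 2 h substrate incubation.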

[5] = target: Bile acid receptor (Homo sapiens) (UniProt Q96RI1); test: qHTS assay to identify small molecule antagonists of the farnesoid-X-receptor (FXR) signaling pathway (AID 743217; active = well fitted inhibition curve with a large enough effect in the signal ratio in the repeat runs, not every such curve was filed as active; the % refers to the signal ratio)
In short: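 Beta-lactamase reporter under UAS control in HEK 293T cells; compound exposure 16 h at 37 °C in the presence of chenodeoxycholic acid (50 uM final); signal from B/G FRET substrate after 2 h at room temperature.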

[6] = qHTS assay to identify small molecule agonists of the farnesoid-X-receptor (FXR) signaling pathway - cell viability counter screen (AID 743218); also: nearly all actives have a fitted effect of over 45% in size
In short: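 In GeneBLAzer FXR-UAS-bla HEK 293T cells, compounds act for 16 h at 37 C. Cell viability is then scored in the reporter wells by CellTiter-Glo, 30 min at RT, luminescence.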

[7] = target: Bile acid receptor (Homo sapiens) (UniProt Q96RI1); test: qHTS assay to identify small molecule agonists of the farnesoid-X-receptor (FXR) signaling pathway (AID 743220; active = well fitted activation curve with a large enough effect in the signal ratio in the repeat runs, not every such curve was filed as active; the % refers to the signal ratio)
In short: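 Beta-lactamase reporter under UAS control in GeneBLAzer FXR HEK 293T cells (5000/well) measured with LiveBLAzer FRET substrate after 2 h at room temperature. Compound exposure lasted 16 h at 37C.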

[8] = qHTS assay to identify small molecule antagonists of the farnesoid-X-receptor (FXR) signaling pathway - cell viability counter screen (AID 743221; active = well fitted cell-killing curve with a large enough effect in the repeat runs, not every such curve was filed as active; also: nearly all actives have a fitted effect of over 50% in size)
In short: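 Quantitative HTS of the Tox21 10K library run in parallel with the beta-lactamase reporter read. HEK 293T cells carrying a UAS-driven bla reporter got compound and 50 uM CDCA (final) for 16 h; ATP-based luminescence followed.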

[9] = target: Vitamin D3 receptor (Homo sapiens) (UniProt P11473); test: qHTS assay to identify small molecule agonists of the vitamin D receptor (VDR) signaling pathway (AID 743222; calls by dose curve)
In short: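 Agonist activity measured in VDR-bla reporter cells. Exposure 16 h, 37C, 5% CO2; detection by B/G FRET substrate, 2 h RT.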

[10] = target: Vitamin D3 receptor (Homo sapiens) (UniProt P11473); test: qHTS assay to identify small molecule antagonists of the vitamin D receptor (VDR) signaling pathway (AID 743223; active = well fitted inhibition curve with a large enough effect in the signal ratio in the repeat runs, not every such curve was filed as active; the % refers to the signal ratio)
In short: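 Fluorescence from LiveBLAzer B/G FRET substrate, read after 2 h at room temperature, reflects beta-lactamase reporter activity in VDR-bla cells treated 16 h at 37C with compounds and agonist 1alpha,25-dihydroxyvitamin D3 (3 nM final).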

[11] = qHTS assay to identify small molecule agonists of the vitamin D receptor (VDR) signaling pathway - cell viability counter screen (AID 743224); also: series mostly up to about 63 µM; nearly all actives have a fitted effect of over 50% in size
In short: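 VDR-bla cell line, quantitative HTS format; 16 h compound incubation (37C, 5% CO2); ATP-based CellTiter-Glo luminescence measured in the reporter assay wells.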

[12] = qHTS assay to identify small molecule antagonists of the vitamin D receptor (VDR) signaling pathway - cell viability counter screen (AID 743225); also: nearly all actives have a fitted effect of over 50% in size
In short: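 Cells (VDR-UAS-bla HEK 293T) are plated, rested 4 h at 37C, dosed with compound and 3 nM final 1-alpha,25-dihydroxy vitamin D3, and incubated 16 h. Viability is taken from CellTiter-Glo luminescence in the reporter wells.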

[13] = qHTS assay to identify small molecule agonists of the NFkB signaling pathway (AID 1159509; active = well fitted curve in the direction sought with a large enough effect in the signal ratio in the repeat runs, not every such curve was filed as active; the % refers to the signal ratio; also: series mostly up to about 61 µM)
In short: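 ME-180 NFkB-bla, 2,000 cells/well, overnight plating; cpd pinned in DMSO, 5 h 37 C; B/G FRET substrate 1.5 h RT; ex 405, em 460/530 nm.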

[14] = qHTS assay to identify small molecule agonists of the NFkB signaling pathway - cell viability counter screen (AID 1159515; calls by dose curve; also: series mostly up to about 61 µM; nearly all actives have a fitted effect of over 55% in size)
In short: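 Viability in NFkB-bla ME-180 cells was measured by CellTiter-Glo luminescence, 30 min room temperature, in wells already treated 5 hr with compounds and read for reporter FRET.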

[15] = qHTS assay to identify small molecule agonists of the endoplasmic reticulum stress response signaling pathway (AID 1159516; active = well fitted activation curve with a large enough effect in the signal ratio in the repeat runs, not every such curve was filed as active; the % refers to the signal ratio)
In short: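 ER stress element reporter (bla) in HeLa. 1,500 cells/well, overnight attachment; 5 hr compound; 2 hr RT substrate; dual-emission fluorescence.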

[16] = qHTS assay to identify small molecule agonists of the endoplasmic reticulum stress response signaling pathway - cell viability counter screen (AID 1159517; calls by dose curve)
In short: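 CellTiter-Glo was added to wells already read for beta-lactamase FRET, and luminescence was recorded 30 min later. Cells: ESRE-bla HeLa, 1,500 per well, compound exposure 5 hr at 37 C.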

[17] = qHTS assay to identify small molecule antagonists of the retinoid-related orphan receptor gamma (ROR-gamma) signaling pathway - cell viability counter screen (AID 1159520); also: nearly all actives have a fitted effect of over 50% in size
In short: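 Tet-on ROR gamma CHO cells (1,000/well) were plated 4 hr, given compounds in DMSO for 2 hr at 37 C, then induced with 1 uM final doxycycline for 16 hr. Viability was read as ATP by CellTiter-Glo luminescence after 30 min.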

[18] = target: Nuclear receptor ROR-gamma (Homo sapiens) (UniProt P51449); test: qHTS assay to identify small molecule antagonists of the retinoid-related orphan receptor gamma (ROR-gamma) signaling pathway (AID 1159521)
In short: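 RORγ antagonism is scored from reduced reporter luminescence in Tet-on CHO cells. Induction used 1 uM final doxycycline hyclate for 16 h at 37 C, following a 2 h compound exposure.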

[19] = qHTS assay to identify small molecule agonists of the AP-1 signaling pathway - cell viability counter screen (AID 1159525; calls by dose curve; also: nearly all actives have a fitted effect of over 55% in size)
In short: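 ME-180 AP-1-bla, 2500 cells/well, Opti-MEM + 0.5% dialyzed FBS; overnight 37 °C; cpd 15-pt titration, 5 h 37 °C; CellTiter-Glo 30 min RT; luminescence read; normalised to TOAB and DMSO controls.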

[20] = qHTS assay to identify small molecule agonists of the AP-1 signaling pathway (AID 1159526; calls by dose curve)

Measured: Potency

Vitamin D3 receptor (Homo sapiens), sequence (P11473 whole entry, looked up): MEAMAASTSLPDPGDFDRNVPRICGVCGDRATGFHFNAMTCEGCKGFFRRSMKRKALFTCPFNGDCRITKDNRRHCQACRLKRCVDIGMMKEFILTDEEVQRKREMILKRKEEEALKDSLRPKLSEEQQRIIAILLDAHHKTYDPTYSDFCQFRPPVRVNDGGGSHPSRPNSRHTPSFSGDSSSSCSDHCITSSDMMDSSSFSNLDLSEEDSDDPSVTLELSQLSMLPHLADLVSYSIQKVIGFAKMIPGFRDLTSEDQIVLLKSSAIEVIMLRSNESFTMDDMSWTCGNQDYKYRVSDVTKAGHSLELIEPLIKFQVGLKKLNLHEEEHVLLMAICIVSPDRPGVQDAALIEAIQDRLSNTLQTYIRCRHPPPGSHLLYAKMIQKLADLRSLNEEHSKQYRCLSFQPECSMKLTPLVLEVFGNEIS
Bile acid receptor (Homo sapiens), sequence (Q96RI1 whole entry, looked up): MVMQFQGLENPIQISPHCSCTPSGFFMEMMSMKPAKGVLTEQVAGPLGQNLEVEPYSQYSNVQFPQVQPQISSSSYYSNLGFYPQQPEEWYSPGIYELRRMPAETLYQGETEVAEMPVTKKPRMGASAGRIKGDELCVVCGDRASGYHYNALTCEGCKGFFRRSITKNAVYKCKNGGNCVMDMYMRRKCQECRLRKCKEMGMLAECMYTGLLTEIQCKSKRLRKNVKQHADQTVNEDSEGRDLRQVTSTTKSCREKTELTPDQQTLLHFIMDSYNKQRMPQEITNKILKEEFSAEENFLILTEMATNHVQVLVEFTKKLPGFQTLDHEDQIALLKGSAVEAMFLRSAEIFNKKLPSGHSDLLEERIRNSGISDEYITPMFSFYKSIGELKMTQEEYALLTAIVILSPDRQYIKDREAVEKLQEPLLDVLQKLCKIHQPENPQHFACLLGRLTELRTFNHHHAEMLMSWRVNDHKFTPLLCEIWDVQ
Peroxisome proliferator-activated receptor delta (Homo sapiens), sequence (Q03181 whole entry, looked up): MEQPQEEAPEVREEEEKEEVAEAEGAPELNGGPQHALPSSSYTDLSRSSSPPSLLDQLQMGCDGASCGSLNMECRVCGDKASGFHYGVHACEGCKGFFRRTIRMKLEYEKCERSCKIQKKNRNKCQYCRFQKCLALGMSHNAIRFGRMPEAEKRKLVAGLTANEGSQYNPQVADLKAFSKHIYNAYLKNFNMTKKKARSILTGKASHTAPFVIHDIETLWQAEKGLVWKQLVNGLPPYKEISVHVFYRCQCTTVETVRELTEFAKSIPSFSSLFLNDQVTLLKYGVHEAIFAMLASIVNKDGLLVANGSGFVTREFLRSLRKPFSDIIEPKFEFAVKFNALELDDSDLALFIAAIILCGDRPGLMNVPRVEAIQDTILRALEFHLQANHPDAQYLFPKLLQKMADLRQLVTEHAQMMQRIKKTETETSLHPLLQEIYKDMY

C=C(C)C(=O)OCC(C)C
inactive: all assays above

C[Si]1(C)O[Si](C)(C)O[Si](C)(C)O[Si](C)(C)O1
inactive: all assays above

Nc1ccc(Cl)c(N)c1
not listed: [6]
inactive: all other assays above

OC1C(O)C(O)C(O)C(O)C1O (stereo not drawn)
inactive: all assays above

CC(C)OP(=O)(CP(=O)(OC(C)C)OC(C)C)OC(C)C
inactive: all assays above

CCCCC(C=O)CC (stereo not drawn)
not listed: [10]
inactive: all other assays above

c1ccc(Oc2ccccc2)cc1
inactive: all assays above

COC(=O)CCCC(=O)OC
inactive: all assays above

NCCCCCCN
not listed: [5] | [7]
inactive: all other assays above

CCCCCCC=O
not listed: [5] | [7]
inactive: all other assays above

CCCOC(=O)c1ccccc1
not listed: [5] | [7]
inactive: all other assays above

COCCOC(=O)c1ccccc1C(=O)OCCOC
not listed: [5] | [7]
inactive: all other assays above

O=C1C(c2[nH]c3ccccc3c2O)=Nc2ccccc21
not listed: [9] | [10]
inactive: all other assays above

NCCNCCN
not listed: [5] | [7]
inactive: all other assays above

CCOC(=O)n1ccn(C)c1=S
not listed: [9] | [10]
inactive: all other assays above

CC(C)c1cccc(C(C)C)c1
inactive: all assays above

O=S(=O)(O)c1ccc(N=Nc2c(O)ccc3cc(S(=O)(=O)O)ccc23)cc1
inactive: all assays above

CC(=O)c1ccc(O)cc1
inactive: all assays above

CSc1ccc(Cl)cc1
inactive: all assays above

O=[N+]([O-])c1ccc2nc[nH]c2c1
not listed: [9] | [10]
inactive: all other assays above

CC(C)(Oc1ccc(CCNC(=O)c2ccc(Cl)cc2)cc1)C(=O)O
active: [2] 38.9 µM
inactive: all other assays above

COc1ccc(CCC(C)=O)cc1
inactive: all assays above

O=C(O)CCCCCCCCC(=O)O
inactive: all assays above

CCNc1cccc(C)c1
not listed: [5] | [7] | [12]
inactive: all other assays above

CC(C)CCCCCCCOC(=O)CCCCC(=O)OCCCCCCCC(C)C
inactive: all assays above

CNC(=O)Oc1ccc2c(c1)[C@]1(C)CCN(C)[C@@H]1N2C
inactive: all assays above

Clc1ccccn1
inactive: all assays above

CCNC(=S)NCC
not listed: [5] | [7]
inactive: all other assays above

COc1ccc([N+](=O)[O-])cc1N
inactive: all assays above

CC(C)CC(=O)CC(C)CC(C)C (stereo not drawn)
not listed: [9] | [10]
inactive: all other assays above

CC(=O)CCC=C(C)C
not listed: [5] | [7]
inactive: all other assays above
